Eleven compounds from PubChem BioAssay (EPA / NIEHS) can be followed below.

Holding throughout (conditions): primary human HUVEC with PBMC; actives raise or lower the signal
Read-out in assay [1]: Monocyte Chemoattractant Protein-1 (MCP1), CCL2 (gene 6347)
The assay is described as follows: BSK_LPS_MCP1: BioMAP Diversity Plus: LPS Assay for Monocyte Chemoattractant Protein-1 (MCP1) Biomarker Activity (AID 2283081). The essentials:
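Secreted MCP-1 read by ELISA at 24 h post-dosing in an LPS-activated co-culture of endothelial cells with peripheral blood mononuclear cells. Fits run in both directions, DMSO as baseline; parallel SRB staining tracks overt cytotoxicity.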

Assay [2] in a line: BSK_LPS_PGE2: BioMAP Diversity Plus: LPS Assay for Prostaglandin E2 (PGE2) Biomarker Activity (AID 2283082). In short, it runs like this: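 Compounds were added to the LPS co-culture of endothelium and PBMC, and PGE2 was measured by ELISA after 24 h. Responses in either direction were fitted with DMSO as baseline.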
Read-out in assay [3]: Macrophage colony-stimulating factor (MCSF), CSF1 (gene 1435)
As to the kind of experiment: BSK_LPS_MCSF: BioMAP Diversity Plus: LPS Assay for Macrophage colony-stimulating factor (MCSF) Biomarker Activity (AID 2283083). In short, it runs like this: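 Bidirectional fitting against DMSO was applied to M-CSF levels read by ELISA at 24 h post-dose. The system pairs human umbilical vein endothelium with peripheral blood mononuclear cells; parallel SRB staining tracked cytotoxicity.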

Read-out in assay [4]: Tissue Factor, F3 (gene 2152)
The assay is described as follows: BSK_LPS_TissueFactor: BioMAP Diversity Plus: LPS Assay for Tissue Factor Biomarker Activity (AID 2283084). In short, it runs like this: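 Compound was added to an endothelial cell/PBMC co-culture, and after 24 h tissue factor (CD142) was read by ELISA. Gain or loss of signal was fitted against a DMSO baseline, and parallel SRB staining (560 nm) tracked overt cytotoxicity.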

Read-out in assay [5]: Tumor necrosis factor (Homo sapiens) (UniProt P01375)
The assay is described as follows: BSK_LPS_TNFa: BioMAP Diversity Plus: LPS Assay for Tumour Necrosis Factor alpha (TNFa) Biomarker Activity (AID 2283085). In short, it runs like this:
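Cells (umbilical vein endothelium plus peripheral blood mononuclear cells) were dosed with chemical, incubated 24 h, then TNFa was quantified by ELISA; values derive from bidirectional fitting with DMSO as baseline.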

Read-out in assay [6]: Vascular cell adhesion molecule 1 (VCAM1), VCAM1 (gene 7412)
The assay is described as follows: BSK_LPS_VCAM1: BioMAP Diversity Plus: LPS Assay for Vascular cell adhesion molecule 1 (VCAM1) Biomarker Activity (AID 2283086). The essentials: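 Cells are dosed in an LPS-stimulated endothelial/mononuclear co-culture and, after 24 h, VCAM-1 is quantified by ELISA. Activity in either direction is fitted relative to the DMSO negative control.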

Read-out in a further assay: CD38, CD38 (gene 952)
The assay is described as follows: BSK_SAg_CD38: BioMAP Diversity Plus: SAg Assay for CD38 Biomarker Activity (AID 2283087). The essentials: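 CD38 quantified by ELISA (fluorescence) in a superantigen-activated endothelial cell–PBMC co-culture at 24 h post-dose. Activity fitted in both directions relative to DMSO; parallel SRB and Alamar Blue cytotoxicity read-outs.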

Read-out in a further assay: CD40, CD40 (gene 958)
As to the kind of experiment: BSK_SAg_CD40: BioMAP Diversity Plus: SAg Assay for CD40 Biomarker Activity (AID 2283088). In short, it runs like this:
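CD40 is measured by fluorescence ELISA in an endothelial/PBMC primary human co-culture at 24 h post-dose. Fitting is bidirectional, DMSO baseline. Parallel SRB staining (560 nm) flags cytotoxicity.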

Read-out in another assay: CD69, CD69 (gene 969)
As to the kind of experiment: BSK_SAg_CD69: BioMAP Diversity Plus: SAg Assay for CD69 Biomarker Activity (AID 2283089).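 For AC50: cell surface CD69 protein quantified by ELISA with fluorescence detection.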 In short, it runs like this: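 Endothelial/PBMC co-culture; chemical added; 24 h incubation; CD69 ELISA with fluorescence detection; bidirectional fit vs DMSO.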

Read-out in assay [7]: Monocyte Chemoattractant Protein-1 (MCP1), CCL2 (gene 6347)
As to the kind of experiment: BSK_SAg_MCP1: BioMAP Diversity Plus: SAg Assay for Monocyte Chemoattractant Protein-1 (MCP1) Biomarker Activity (AID 2283090). In short, it runs like this:
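Values derive from bidirectional fitting of ELISA-measured MCP1 against DMSO controls. Readings were taken 24 h after dosing human vascular endothelial cells co-cultured with peripheral blood mononuclear cells under superantigen stimulation.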

The source made the active and inactive calls. Rule for the calls: active = hit-call score of the fitted dose curve at least 0.9, where 1 is the maximum; inactive = score below 0.9.

Chain of Tumor necrosis factor (Homo sapiens) (P01375 whole entry, looked up): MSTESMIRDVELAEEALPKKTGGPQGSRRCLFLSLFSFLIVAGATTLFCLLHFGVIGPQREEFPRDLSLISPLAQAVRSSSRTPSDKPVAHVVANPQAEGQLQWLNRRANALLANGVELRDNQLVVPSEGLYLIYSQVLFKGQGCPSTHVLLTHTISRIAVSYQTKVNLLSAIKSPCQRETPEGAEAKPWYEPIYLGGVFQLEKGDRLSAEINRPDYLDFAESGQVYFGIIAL

Turning to `NNC(=O)c1ccncc1`, the result in assay [1], in assay [2], in assay [3], in assay [4], in assay [5] and in assay [6] was inactive. For the same compound, the outcome is “inactive” in the assay with CD38, CD38 (gene 952); “inactive” with CD40, CD40 (gene 958); “inactive” in the assay with CD69, CD69 (gene 969); “inactive” in assay [7].

With `O=C(Cl)C(F)(F)C(F)(F)C(F)(F)C(=O)Cl`, the outcome in assay [1] is “inactive”; in assay [2], “inactive”; in assay [3], “inactive”; in assay [5], “inactive”; in assay [6] it was “inactive”; with CD38, CD38 (gene 952), “inactive”. The outcome with CD40, CD40 (gene 958) was “inactive”; in the assay with CD69, CD69 (gene 969), “inactive”; in assay [7], “inactive”.

The AC50 is the concentration at which the activity in the assay is half-maximal. Take `c1ccc(C(O[C@@H]2CCCN(CCc3ccc4c(c3)OCO4)C2)c2ccccc2)cc1`: the result in assay [1], in assay [2], in assay [5] and in assay [6] was inactive. Besides, the AC50 in assay [3] was 29.8 µM (active); in the assay with CD38, CD38 (gene 952) it was 30.6 µM (active); with CD40, CD40 (gene 958), 30.4 µM (active); in the assay with CD69, CD69 (gene 969), 30.3 µM (active); in assay [7] it was 26.5 µM (active).

As to `CCCCCCCC1CCC(=O)O1` (configuration not stated), the outcome in assay [1] is “inactive”; in assay [2] it was “inactive”; in assay [3], “inactive”; in assay [5] it was “inactive”; in assay [6], “inactive”; with CD38, CD38 (gene 952), “inactive”. The outcome in the assay with CD40, CD40 (gene 958) is “inactive”; in the assay with CD69, CD69 (gene 969) it was “inactive”; in [7], “inactive”.

In the case of `Cc1ccc(S(=O)(=O)NC(=O)NN2CCCCCC2)cc1`, the result in assay [1], in assay [2], in assay [3], in assay [4], in assay [5] and in assay [6] was inactive. In addition, the outcome in the assay with CD38, CD38 (gene 952) was “inactive”; with CD40, CD40 (gene 958) it was “inactive”; in the assay with CD69, CD69 (gene 969) it was “inactive”; in [7], “inactive”.

For the compound `NCC(F)(F)C(F)(F)C(F)(F)C(F)(F)F`, the result in assay [1], in assay [2], in assay [3], in assay [4], in assay [5] and in assay [6] was inactive. The outcome in the assay with CD38, CD38 (gene 952) was “inactive”; in the assay with CD40, CD40 (gene 958) it was “inactive”; with CD69, CD69 (gene 969), “inactive”; in [7], “inactive”.

For `OCc1ccccc1`, the outcome in [2] is “inactive”; in assay [3], “inactive”; in assay [4], “inactive”; in [5] it was “inactive”; in [6] it was “inactive”; with CD38, CD38 (gene 952), “inactive”. Moreover, the outcome in the assay with CD40, CD40 (gene 958) is “inactive”; with CD69, CD69 (gene 969), “inactive”; in [7] it was “inactive”.

For the compound `CCCCCCOC(=O)CC(CC(=O)OCCCCCC)(OC(=O)CCC)C(=O)OCCCCCC`, the outcome in assay [1] is “inactive”; in [2], “inactive”; in assay [3], “inactive”; in assay [5], “inactive”; in [6], “inactive”; with CD38, CD38 (gene 952), “inactive”. Also, the outcome with CD40, CD40 (gene 958) was “inactive”; with CD69, CD69 (gene 969), “inactive”; in assay [7], “inactive”.

As for `CCCCCCCCN(C)C`, the outcome was “inactive” in assay [1]; “inactive” in [2]; “inactive” in [3]; “inactive” in assay [5]; “inactive” in assay [6]; “inactive” with CD38, CD38 (gene 952). For the same compound, the outcome with CD40, CD40 (gene 958) was “inactive”; with CD69, CD69 (gene 969), “inactive”; in [7], “inactive”.

As to `NC(=O)N(O)[C@@H]1COc2cc(OCc3ccccc3)ccc21`, in assay [2], the AC50 was 3.45 µM (active). The outcome in [3] was “inactive”; in [4], “inactive”; in assay [5], “inactive”; in assay [6] it was “inactive”; with CD38, CD38 (gene 952), “inactive”; with CD40, CD40 (gene 958), “inactive”. Further, the outcome in the assay with CD69, CD69 (gene 969) is “inactive”; in assay [7], “inactive”.

As for `OCCOCCOCCO`, the outcome is “inactive” in assay [2]; “inactive” in assay [3]; “inactive” in assay [4]; “inactive” in assay [5]; “inactive” in assay [6]; “inactive” in the assay with CD38, CD38 (gene 952). The outcome in the assay with CD40, CD40 (gene 958) is “inactive”; in the assay with CD69, CD69 (gene 969), “inactive”; in assay [7], “inactive”.
